3 compounds from PubChem BioAssay AID2284158 (EPA ToxCast) can be followed below.

SMILES strings stand for the structures. Active and inactive are the calls of the source. How the source made its calls: active means hit-call score of the fitted dose curve at least 0.9, where 1 is the maximum; inconclusive means response in the unintended direction; inactive means score below 0.9.

Sequence of D(1A) dopamine receptor (Homo sapiens) (P21728 whole entry, looked up): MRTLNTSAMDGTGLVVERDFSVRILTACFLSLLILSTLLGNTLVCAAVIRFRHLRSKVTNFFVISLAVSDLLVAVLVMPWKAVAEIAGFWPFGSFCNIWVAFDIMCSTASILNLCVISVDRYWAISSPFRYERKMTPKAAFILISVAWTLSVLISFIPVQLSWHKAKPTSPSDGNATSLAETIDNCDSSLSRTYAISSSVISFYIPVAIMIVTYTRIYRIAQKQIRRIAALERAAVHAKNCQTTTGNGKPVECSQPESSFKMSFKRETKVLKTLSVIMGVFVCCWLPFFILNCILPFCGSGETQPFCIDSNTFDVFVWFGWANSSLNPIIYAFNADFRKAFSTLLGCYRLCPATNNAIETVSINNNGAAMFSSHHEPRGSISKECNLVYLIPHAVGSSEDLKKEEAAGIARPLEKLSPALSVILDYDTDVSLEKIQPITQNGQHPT

The target of this experiment is D(1A) dopamine receptor (Homo sapiens) (UniProt P21728). In words: ERF_FR_GPCR_hDRD1: Eurofins (ERF) G Protein-Coupled Receptor (GPCR) Radioligand Binding LeadHunter Assay for human Dopamine Receptor D1 Antagonism, conducted at France lab site. As to the method:
ERF_FR_GPCR_hDRD1 is a biochemical, single-readout assay that uses extracted gene-proteins in a cell-free assay. Measurements were taken 1 hour after chemical dosing in a 96-well plate. See D1 Human Dopamine GPCR Binding (Antagonist Radioligand) Assay, Cerep.ERF_FR_GPCR_hDRD1 is an assay component calculated from the ERF_FR_GPCR_hDRD1 assay. It is designed to measure radioligand binding using a type of binding reporter as detected by scintillation counting with radiometry technology.Data from the assay component ERF_FR_GPCR_hDRD1 was analyzed at the assay endpoint, ERF_FR_GPCR_hDRD1, in the positive analysis fitting direction relative to DMSO as the negative control and baseline of activity. Using a type of binding reporter, loss-of-signal activity can be used to understand changes in binding as they relate to gene DRD1. To generalize the intended target to other relatable targets, this assay endpoint is annotated to the gpcr intended target family, where the subfamily is dopamine.
Human cells are incubated for 60 minutes at room temprature with [3H]SCH 23390 ligand (0.3 nM) and SCH 23390 as control inhibitor.Test Sample Requirements: Minimum for 1) Screen: 60 ul of 10 mM stock -OR- 1 mg (pre-weighed) for 10 uM final testing. 2) Dose Response: 90 ul of 10 mM stock -OR- 1 mg (pre-weighed) for a top concentration at 10 uM.
In the case of `COc1cc(CCC(=O)CC(=O)CCc2ccc(O)c(OC)c2)ccc1O`, the result was inactive.

For orientation: AC50 means the concentration at which the activity in the assay is half-maximal. In the case of `COc1cc(/C=C/C(=O)CC(=O)/C=C/c2ccc(O)c(OC)c2)ccc1O`, the half-maximal activity concentration (AC50) was 2040 nM (active).

With `O=C(/C=C/c1ccc(O)cc1)CC(=O)/C=C/c1ccc(O)cc1`, the AC50 is 1070 nM (active).
